Source: PubChem BioAssay
Only some compounds are listed: those with a hit (about 9.3% of all), similar ones and a draw of the others.
ELG1 DNA repair: inhibitors of ELG1-dependent DNA repair in HEK293T cells | Potency, µM (highest dose often 46.1 µM), without a hit: top-dose activity change, negative = inhibition, usual class: inhibitors | AID 504467 | hit rate 2.3% among 330,000 | HEK293T ELG1-luciferase reporter, luminescence, 16 h; DNA damage induced by 5-fluorouridine; note: % is set by controls: 0 for no effect and ±100 for the full control effect; nearly all actives have a fitted effect of over 55% in size
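Step one: seed 2,000 cells per well. Step two: pin-transfer compound or DMSO alongside 5-fluorouridine. Step three: incubate 16 hr, 37 °C, 5% CO2. Step four: add ONE-Glo, wait 30 min, read luminescence.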
ELG1 genotoxic: induces genotoxicity in HEK293T cells with luciferase-tagged ELG1; Potency, µM (doses to about 46 µM), for the others: at the highest dose activity change, positive = activation, actives largely listed as activators; hit rate 1.3% among 330,000; HEK293T ELG1-luciferase reporter, luminescence, 16 h; AID 504466; note: % of control where 0% means no effect; nearly all actives have a fitted effect of over 60% in size
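Cells (2,000/well) expressing the ELG1-luciferase fusion are dosed by pin tool and kept 16 hr at 37 °C, 5% CO2. Signal comes from ONE-Glo luciferase reagent after 30 min at room temperature.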
Rab9 promoter act: activates the Rab9 promoter. Potency, µM (doses to about 9.22 µM), without a hit: top-dose activation, negative = inhibition, usual class: activators. hit rate 2.8% among 320,000. Huh7 Rab9 promoter-luciferase reporter, luminescence, 24 h; note: % of control where 0% means no effect; nearly all actives have a fitted effect of over 60% in size
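Huh7 cells stably carrying Rab9 promoter–luciferase reporter, plated 1500 cells/well, compound added after 2 h and incubated 24 h at 37 °C; luciferase luminescence then read after 10 min with detection reagent.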
FLuc counter: inhibits or activates purified firefly luciferase, miR-21 counter-screen; P08659; purified FLuc, Km substrates, luminescence inhibition; Potency, µM (series often up to 57.5 µM), for the others: at the highest dose activity change, negative = inhibition, usual class: inhibitors; hit rate 6.9% among 360,000;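 note: plate controls were vehicle for no effect and reference inhibitor for full effect; nearly all actives have a fitted effect of over 55% in size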
Target sequence (P08659 whole entry, looked up): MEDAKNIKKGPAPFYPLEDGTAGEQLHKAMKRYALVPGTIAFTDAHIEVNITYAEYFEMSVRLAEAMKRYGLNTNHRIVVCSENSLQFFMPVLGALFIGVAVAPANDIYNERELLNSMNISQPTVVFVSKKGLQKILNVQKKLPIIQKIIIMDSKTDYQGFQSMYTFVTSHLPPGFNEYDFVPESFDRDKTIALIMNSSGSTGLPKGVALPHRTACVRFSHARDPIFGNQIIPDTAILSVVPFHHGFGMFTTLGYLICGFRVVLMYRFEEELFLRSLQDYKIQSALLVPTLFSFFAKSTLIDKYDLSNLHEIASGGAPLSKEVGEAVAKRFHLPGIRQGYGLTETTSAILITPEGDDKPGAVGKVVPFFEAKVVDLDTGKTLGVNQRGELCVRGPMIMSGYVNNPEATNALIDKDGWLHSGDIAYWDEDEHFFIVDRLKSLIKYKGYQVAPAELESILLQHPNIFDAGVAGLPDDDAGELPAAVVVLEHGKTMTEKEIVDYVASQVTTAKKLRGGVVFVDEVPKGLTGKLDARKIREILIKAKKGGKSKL
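Biochemical qHTS of compounds, final roughly 60 µM downward over six points, against 10 nM purified firefly luciferase using Km concentrations of substrates (10 uM D-luciferin, 10 uM ATP) in Tris acetate pH 7.5 buffer; luminescence output.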
NPC1 prom act: activators of NPC1 promoter; Huh7 NPC1 promoter luciferase reporter, 24 h; AID 485313; Potency, µM (titrated, usually from 9.22 µM), for the others: top-dose activation, hits mostly activators; hit rate 2.4% among 320,000; note: % of control where 0% means no effect; nearly all actives have a fitted effect of over 60% in size
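Stable NPC1-promoter luciferase Huh7 line; cpd (DMSO) 24 h, 37 °C, 5% CO2; Amplite luciferase reagent 10 min RT; luminescence readout. qHTS format.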
SMN2 splice up: increases expression of the SMN2 splice variant; HEK293 SMN2-luciferase splicing reporter, luminescence, 30-36 h; AID 1458; hit rate 2.8% among 210,000; Potency, µM (top dose mostly 46.1 µM), for inactives: at the highest dose activity change, positive = activation, hits mostly activators; note: % of control where 0% means no effect; nearly all actives have a fitted effect of over 55% in size
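qHTS luciferase splicing reporter: luminescence rises when SMN2 exon 7 is included in transfected HEK293 cells. Compound exposure lasted 30-36 h at 37C, with 4.5 mM final sodium butyrate as control, followed by a ONE-Glo read.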
* hit, by the source's call; u = inconclusive; x = no result given; [ ] = another dose, or the depositor's remark. Calls come from the whole dose curve; as a rule, active = well fitted curve in the direction sought with a large enough effect; inconclusive = small, poorly fitted or top-dose-only effect, or another doubt; inactive = no such curve, though single readings can be large; an effect the other way counts as inactive or inconclusive. Potency is the fitted concentration of half-maximal effect.

SMILES	ELG1 DNA repair	ELG1 genotoxic	Rab9 promoter act	FLuc counter	NPC1 prom act	SMN2 splice up
C/C(=N\NC(=O)c1csc(C)c1C)c1ccc(Cl)s1	u	u	u	u	u	-3.4%
CCn1c(C)cc(/C=C2/SC(=S)N(CC(=O)O)C2=O)c1C	12.2%	-8.9%	0.9%	2.69µM*	5.2%	-13.1%
COc1ccc(NS(=O)(=O)c2cccc(C(=O)N/N=C/c3ccc4c(c3)OCCO4)c2)cc1	7.0%	1.2%	-2.7%	-1.2%	0.1%	21.1%
O=C(NNC(=O)c1ccccc1O)c1ccco1	u	u	u	19µM*	u	u
CCOC(=O)N1CCC(N2Cc3cccc(C(=O)NCc4ccccn4)c3C2=O)CC1	1.4%	-0.6%	-1.5%	1.7%	0.4%	11.7%
Cc1ccc(/C=C/c2nc3ccccc3n2S(=O)(=O)c2ccc(Br)cc2)cc1	x	x	x	0.757µM*	x	x
CC(=O)c1ccc(OCc2ccccc2)c(C)c1O	u	u	3.8%	16.9µM*	15.5%	u
COc1cccc(CN2CCC(n3nccc3NC(=O)CCCc3ccccc3)CC2)c1	u	-4.8%	6.4%	-1.4%	-1.6%	x
Cc1cc(N)n2nc(-c3ccccc3)c(-c3ccccc3)c2n1	u	5.5%	0.3%	-10.5%	-5.5%	x
CC(=O)c1c(C)[nH]c(C(=O)OCc2c(F)cccc2Cl)c1C	7.3µM*	2.2%	-6.9%	4.9%	-2.3%	-93.2%
Cc1cc(OCc2nc(-c3cccs3)no2)cc(C)c1Cl	u	9.1%	7.2%	u	9.7%	-6.0%
Cc1ccc2[nH]c(=O)c3cc(C(=O)N4CCN(c5ccccc5)CC4)sc3c2c1	x	x	x	0.9%	x	3.5%
O=C(Nc1ccc(OC(=O)c2ccco2)cc1)c1ccco1	21.6%	6.7%	4.0%	4.78µM*	8.6%	16.9%
CC(C)C[C@@H]1NC(=O)[C@H](Cc2ccccc2)N(C)C(=O)[C@H](C)NC(=O)c2ccccc2NC(=O)[C@H](Cc2ccc(O)cc2)N(C)C1=O	6.51µM*	-15.7%	-2.7%	-0.4%	-3.0%	x
COc1ccc(C2=NN(S(C)(=O)=O)C(c3cccs3)C2)cc1OC (configuration not stated)	u	15.8%	u	16.9µM*	u	x
CN(C)S(=O)(=O)c1ccc(C(=O)Nc2nnc(SCc3ccccc3)s2)cc1	4.3%	3.3%	-0.8%	-1.4%	2.3%	7.9%
COc1ccc(C)cc1NC(=O)Nc1ccccc1	6.8%	-7.0%	10.1%	u	2.4%	-10.2%
COc1cccc(CNC(=O)CCC2CCCN(C(=O)c3ccccc3N(C)C)C2)c1 (configuration not stated)	-19.1%	0.2%	13.4%	1.1%	0.0%	x
Cc1ccc(S(=O)(=O)Nc2cccc(-c3ccc(N4CCCCCC4)nn3)c2)cc1	u	u	u	5.36µM*	u	x
C[C@@H]1OC(Nc2ccc(N=Nc3ccccc3)cc2)[C@H](O)[C@H](O)[C@H]1O (some centres not stated)	0.0%	11.1%	u	23.9µM*	u	x
Cc1ccc(C(=O)N2CCN(c3ccc(NC(=O)c4cc(C)cc(C)c4)cc3)CC2)cc1	10.2%	0.4%	-7.2%	3.4%	-3.4%	x
CCOC(=O)c1cc(C)n(CC2CCC(C(=O)Nc3ccc(C)cc3)CC2)c1C (configuration not stated)	x	x	x	-3.4%	x	x
C/C(=N\NC(=O)c1c[nH]c2ccccc12)c1ccccn1	u	u	u	10.7µM*	2.51µM*	24.1%
O=C(Nc1nc2c(s1)CCCC2)c1ccc(Br)o1	u	11.6µM*	1.26µM*	1.51µM*	2.24µM*	11.2µM*
O=[N+]([O-])c1ccc(S(=O)(=O)Nc2cccc(-c3ccc(N4CCOCC4)nn3)c2)cc1	u	u	27.4%	3.38µM*	u	x
SMILES	ELG1 DNA repair	ELG1 genotoxic	Rab9 promoter act	FLuc counter	NPC1 prom act	SMN2 splice up
CCCc1nc(Nc2nc3ccccc3o2)nc(C)c1C(=O)OCC	u	u	1.78µM*	2.69µM*	u	u
O=C(O)c1ccccc1C(=O)c1ccc(N2CCCC2)c([N+](=O)[O-])c1	u	8.8%	24.3%	23.9µM*	10.3%	-1.8%
Cc1c(/C=N\NC(=O)c2ccc(F)cc2)cnn1C	u	-0.6%	-1.8%	-18.6%	-2.6%	-7.0%
COc1ccc(S(=O)(=O)N2CCCCCC2)cc1NS(=O)(=O)c1cc(C(=O)O)cc(C)c1C	14.8%	0.2%	-2.4%	0.5%	-1.1%	x
COCCn1c(=S)[nH]c2cc(C(=O)N3CCN(Cc4ccc5c(c4)OCO5)CC3)ccc2c1=O	5.17µM*	1.3%	-24.2%	-4.0%	-22.7%	-42.7%
O=C(/C=C/c1ccco1)Nc1ccc2nc3n(c(=O)c2c1)CCCC3	13.1%	4.3%	u	u	27.2%	x
O=C(C1CCN(c2ncnc3c2nc2n3CCCCC2)CC1)N1CCN(c2cccc(Cl)c2)CC1	2.31µM*	-15.0%	-9.1%	1.8%	-8.3%	x
Cc1cccc(OCC(=O)Nc2cccc(O)c2)c1	u	10µM*	0.4%	16.9µM*	-2.3%	13.4%
COc1cc(OC)c(NC(=O)C2CCN(C(=O)c3sc4nc[nH]c(=O)c4c3C)CC2)cc1Cl	x	x	x	-7.9%	x	x
CSc1nc(C(=O)N2CCCC(N3CCN(c4ccccc4C)CC3)C2)cs1 (configuration not stated)	u	-22.4%	-11.1%	4.1%	-1.2%	x
Cc1cccc(NC(=O)Cn2c(/C=C/c3ccccc3)nc3ccccc32)c1	u	23.1µM*	23.4%	3.01µM*	12.2%	x
CSc1nsc2nc(=O)c(/C=C3\C(C)=Nc4ccccc43)c(N)n12	-8.0%	-5.2%	22.5%	15.1µM*	8.6%	7.4%
C/C(=N\OC(=O)c1cccc(Cl)c1)c1sc(C)nc1C	10.8%	3.8%	5.9%	6.75µM*	-2.5%	x
O=C(C1=C[C@H](c2ccc(Br)cc2)C[C@H](OCCCCO)O1)N1CCOCC1	u	9.1%	0.02µM*	-38.1%	0.0251µM*	x
COC(=O)CSc1nnc(-c2c[nH]c3ccccc23)o1	u	2.1%	-1.1%	15.1µM*	-4.1%	x
O=C1NC[C@H](c2ccccc2)OC(=O)[C@@H](Cc2ccc(F)cc2)CC/C=C/C[C@@H]1CC(=O)N(CCO)Cc1ccccc1	23.1µM*	-4.8%	x	x	x	x
Cc1cn(-c2ccccc2)c(C)c1/C=N\Nc1nc(N2CCOCC2)nc(N2CCOCC2)n1	8.2µM*	-5.5%	8.5%	19µM*	-1.8%	-0.5%
O=C(CNC(=O)C12CC3CC(CC(C3)C1)C2)N/N=C\c1ccccn1	0.5%	0.2%	-4.6%	-1.9%	-4.9%	11.4%
COc1ccccc1NC(=O)c1ccc2[nH]c(C)cc(=O)c2c1	x	x	x	-2.0%	x	x
COc1ccc(OCC(=O)NC(=O)c2ccccc2)c([N+](=O)[O-])c1	28.0%	0.7%	-2.7%	1.5%	-5.8%	x
